miR-122 inh: miR-122 suppressors via Renilla sensor increase, primary screen, cell-based, Huh7 psiCHECK-miR122, Renilla luciferase, single point; 48 h; activation, % at 12.5 µM; actives 0.14% (n = 340,000);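 active means mean activation of 30% or more, with every replicate also reaching 30%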;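 further: 0% = median of neutral control wells and 100% = median of positive control wells; higher luciferase signal means stronger suppression of miR-122 activity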
The depositor's hits bear a star. Many of the other results were omitted from the sample, so hits are more common in it than they were.

SMILES	miR-122 inh
O=C(Nc1ccc2c(c1)OCCO2)C1CCN(S(=O)(=O)c2ccccc2)CC1	-177.1
CC(C)C#Cc1ccc2c(c1)O[C@H](CN(C)Cc1ccncc1)[C@@H](C)CN([C@H](C)CO)S2(=O)=O	-15.0
COCC(=O)N(C)C[C@H]1Oc2cc(C#Cc3cccnc3)ccc2S(=O)(=O)N([C@@H](C)CO)C[C@@H]1C	54.8*
COCC(=O)Nc1ccc2c(c1)C(=O)N(C)[C@@H]1CC[C@H](CC(=O)NCc3ccccc3F)O[C@H]1CO2	50.0*
CO[C@H]1CN(C)C(=O)c2cc(NC(=O)Nc3ccccc3)ccc2OC[C@H](C)NC[C@@H]1C	0.5
C[C@@H]1CN([C@H](C)CO)C(=O)c2cc(C#CC3(O)CCCC3)cnc2O[C@H]1CN(C)C(=O)C1CCCCC1	-4.0
CCC(=O)Nc1ccc2c(c1)C(=O)N(C)C[C@@H](OC)[C@@H](C)CN(Cc1ccccc1OC)[C@@H](C)CO2	-6.0
COc1ccc(C(=O)N2C[C@H]3[C@@H](c4ccccc42)[C@@H](CO)N3C(=O)c2ccc(F)cc2)cc1	-91.7
C[C@H]1CN([C@@H](C)CO)C(=O)c2cc(C#Cc3ccccc3)cnc2O[C@@H]1CN(C)Cc1ccccn1	3.3
C[C@H]1CN([C@@H](C)CO)C(=O)c2cc(-c3ccc(F)cc3)cnc2O[C@@H]1CN(C)Cc1ccc(C(=O)O)cc1	1.4
C/C=C/c1ccc2c(c1)O[C@@H](CN(C)C(=O)CC1CC1)[C@H](C)CN([C@H](C)CO)S2(=O)=O	3.9
CCS(=O)(=O)Nc1ccc2c(c1)C(=O)N(C)[C@@H]1CC[C@@H](CC(=O)NCCCN3CCOCC3)O[C@H]1CO2	67.5*
C[C@@H]1CN([C@H](C)CO)S(=O)(=O)c2ccc(C3=CCCCC3)cc2O[C@@H]1CN(C)S(C)(=O)=O	-24.9
CO[C@H]1CN(C)C(=O)c2ccc(NC(=O)Nc3ccc(Cl)cc3)cc2OC[C@@H](C)N(C)C[C@H]1C	-1.0
CN(C[C@@H]1[C@@H](c2ccccc2)[C@@H](CO)N1Cc1ccccn1)S(C)(=O)=O	-91.7
COc1ccc(N2CCc3c(C)nc4c(OC)cc(OC)cc4c32)c(OC)c1	46.9*
C[C@H](O)C#Cc1cnc2c(c1)C(=O)N([C@@H](C)CO)C[C@@H](C)[C@@H](CN(C)Cc1cncnc1)O2	1.2
COc1ccc(-c2cnc3c(c2)C(=O)N([C@H](C)CO)C[C@@H](C)[C@@H](CN(C)Cc2ccccn2)O3)cc1	1.1
C[C@@H]1CN([C@H](C)CO)C(=O)c2cc(NC(=O)Cc3cn(C)c4ccccc34)ccc2O[C@@H]1CN(C)S(=O)(=O)c1ccc(Cl)cc1	-101.0
CO[C@H]1CN(C)C(=O)c2cc(NC(=O)NC(C)C)ccc2OC[C@H](C)N(C(=O)NC(C)C)C[C@@H]1C	-4.6
C[C@@H]1CN([C@H](C)CO)C(=O)c2cc(/C=C/c3ccccc3)cnc2O[C@@H]1CN(C)C(=O)Cc1ccccn1	3.2
C[C@H](O)C#Cc1ccc2c(c1)O[C@@H](CN(C)C(=O)Cc1ccccn1)[C@@H](C)CN([C@@H](C)CO)S2(=O)=O	-6.5
CCCNC(=O)N(C)C[C@@H]1Oc2ncc(C#CCC(C)C)cc2C(=O)N([C@H](C)CO)C[C@@H]1C	-0.3
CN1C(=O)c2cc(NS(=O)(=O)c3ccc(Cl)cc3)ccc2OC[C@@H]2O[C@H](CC(=O)N3CCc4ccccc4C3)CC[C@H]21	33.3*
COc1ccccc1-c1ccc2c(c1)O[C@@H](CN(C)S(=O)(=O)c1ccc(F)cc1)[C@@H](C)CN([C@@H](C)CO)S2(=O)=O	35.9*
SMILES	miR-122 inh
CCCC(=O)Nc1ccc2c(c1)C(=O)N(C)C[C@H](OC)[C@H](C)CN(CCC)[C@@H](C)CO2	0.6
CCCNC(=O)N1[C@@H]2CN(C(=O)c3ccccc3)c3ccccc3[C@@H]2[C@@H]1CO	35.9*
COc1ccc(C#Cc2cnc3c(c2)C(=O)N([C@@H](C)CO)C[C@@H](C)[C@H](CN(C)CC2CCCC2)O3)cc1	7.2
C[C@H](CO)N1C[C@H](C)[C@@H](CN(C)Cc2cccnc2)Oc2ncc(C#Cc3ccccn3)cc2C1=O	-2.6
COCC(=O)Nc1ccc2c(c1)C(=O)N(C)[C@@H]1CC[C@H](CC(=O)NCCCN(C)C)O[C@H]1CO2	45.0*
CCCNC(=O)N1C[C@@H](C)[C@H](OC)CN(C)C(=O)c2cc(NS(=O)(=O)CC)ccc2OC[C@H]1C	-2.0
C/C=C/c1cnc2c(c1)C(=O)N([C@H](C)CO)C[C@@H](C)[C@H](CN(C)S(=O)(=O)c1ccc(C)cc1)O2	5.1
COCC(=O)Nc1ccc2c(c1)OC[C@@H](C)N(C(C)=O)C[C@@H](C)[C@@H](OC)CN(C)C2=O	-2.2
CC(=O)N(C)C[C@@H]1Oc2cc(C#CC3(O)CCCC3)ccc2S(=O)(=O)N([C@H](C)CO)C[C@@H]1C	5.1
O=C(c1cccc(F)c1)N1C[C@H]2[C@@H](c3ccccc31)[C@@H](CO)N2C(=O)c1ccc(F)cc1	-191.7
CC(C)C#Cc1ccc2c(c1)O[C@@H](CN(C)CC1CCCC1)[C@H](C)CN([C@@H](C)CO)S2(=O)=O	-6.7
C[C@@H]1CN([C@@H](C)CO)S(=O)(=O)c2ccc(C3=CCCC3)cc2O[C@@H]1CN(C)C(=O)c1ccc(F)cc1	36.5*
COc1ccccc1-c1cnc2c(c1)C(=O)N([C@@H](C)CO)C[C@@H](C)[C@H](CN(C)C(=O)c1ccccc1)O2	-5.5
